PubChem BioAssay (NCI)
The panel holds about 83,000 compounds, 20% with a hit somewhere; the sample as a whole holds those more often.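 Treatment: one concentration, 48 hours, 96-well format. Scoring: percent growth, with anything below 10 considered active.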 Values without a mark were called inactive. Calls of active or inactive are those of the source.

Legend:
Assay in all cases: NCI-60 one-dose screen, 48 h (100 = growth as untreated, 0 = no growth, -100 = all killed)
SR leukemia = conditions: 10 µM
RPMI-8226 leukemia = conditions: 10 µM
OVCAR-8 ovarian = conditions: 10 µM
OVCAR-5 ovarian = conditions: 10 µM
OVCAR-4 ovarian = conditions: 10 µM
SK-OV-3 ovarian = conditions: 10 µM
IGROV1 ovarian = conditions: 10 µM
OVCAR-3 ovarian = conditions: 10 µM
HS 578T breast = conditions: 10 µM
NCI/ADR-RES ovarian = conditions: 10 µM
T-47D breast = conditions: 10 µM
MDA-MB-435 melanoma = conditions: 10 µM
SW-620 colon = conditions: 10 µM
MCF7 breast = conditions: 10 µM unless noted
HCT-116 colon = conditions: 10 µM
KM12 colon = conditions: 10 µM
BT-549 breast = conditions: 10 µM
HCC-2998 colon = conditions: 10 µM

Nc1ncnc2[nH]ncc12
growth (SR leukemia): 26.1% | growth (RPMI-8226 leukemia): 8.64% (active) | growth (OVCAR-8 ovarian): 6.29% (active) | growth (OVCAR-5 ovarian): 20.5% | growth (OVCAR-4 ovarian): -5.84% (active) | growth (SK-OV-3 ovarian): 2.06% (active) | growth (IGROV1 ovarian): 6.63% (active) | growth (OVCAR-3 ovarian): -22.2% (active) | growth (HS 578T breast): 37.3% | growth (NCI/ADR-RES ovarian): 0.445% (active) | growth (T-47D breast): 6% (active) | growth (MDA-MB-435 melanoma): 15.2% | growth (SW-620 colon): 17.5% | growth (MCF7 breast): 7.48% (active) | growth (HCT-116 colon): 5.13% (active) | growth (KM12 colon): 18%

O=C(O)/C=C/c1ccc2c(c1)CCC2
growth (SR leukemia): 80.2% | growth (RPMI-8226 leukemia): 99.2% | growth (OVCAR-8 ovarian): 99.8% | growth (OVCAR-5 ovarian): 97.8% | growth (OVCAR-4 ovarian): 104% | growth (SK-OV-3 ovarian): 99.6% | growth (IGROV1 ovarian): 118% | growth (OVCAR-3 ovarian): 117% | growth (NCI/ADR-RES ovarian): 109% | growth (T-47D breast): 104% | growth (BT-549 breast): 100% | growth (MDA-MB-435 melanoma): 99.8% | growth (SW-620 colon): 106% | growth (MCF7 breast): 109% | growth (HCT-116 colon): 105% | growth (HCC-2998 colon): 108% | growth (KM12 colon): 106%

Cc1ccc(Cl)cc1N1C(=O)CC(Sc2ccccc2N)C1=O (centres undefined)
growth (SR leukemia): 101% | growth (RPMI-8226 leukemia): 91.3% | growth (OVCAR-8 ovarian): 87.8% | growth (OVCAR-5 ovarian): 105% | growth (OVCAR-4 ovarian): 101% | growth (SK-OV-3 ovarian): 102% | growth (OVCAR-3 ovarian): 106% | growth (HS 578T breast): 103% | growth (NCI/ADR-RES ovarian): 101% | growth (T-47D breast): 103% | growth (BT-549 breast): 111% | growth (MDA-MB-435 melanoma): 102% | growth (SW-620 colon): 108% | growth (MCF7 breast): 90.2% | growth (HCT-116 colon): 111% | growth (HCC-2998 colon): 101% | growth (KM12 colon): 112%

CCCCCCCCCCCCCCCCC1CC(=O)OC1=O (centres undefined)
growth (SR leukemia): 99.3% | growth (RPMI-8226 leukemia): 108% | growth (OVCAR-8 ovarian): 101% | growth (OVCAR-5 ovarian): 102% | growth (OVCAR-4 ovarian): 108% | growth (SK-OV-3 ovarian): 106% | growth (IGROV1 ovarian): 124% | growth (OVCAR-3 ovarian): 119% | growth (HS 578T breast): 106% | growth (NCI/ADR-RES ovarian): 113% | growth (T-47D breast): 97.4% | growth (MDA-MB-435 melanoma): 101% | growth (SW-620 colon): 105% | growth (MCF7 breast): 98.5% | growth (HCC-2998 colon): 114% | growth (KM12 colon): 108%

COc1cccc(O)c1O
growth (SR leukemia): 29.9% | growth (RPMI-8226 leukemia): 89.2% | growth (OVCAR-8 ovarian): 86.2% | growth (OVCAR-5 ovarian): 101% | growth (OVCAR-4 ovarian): 96.3% | growth (SK-OV-3 ovarian): 76.9% | growth (IGROV1 ovarian): 96.4% | growth (OVCAR-3 ovarian): 6.36% (active) | growth (NCI/ADR-RES ovarian): 85.6% | growth (T-47D breast): 84.1% | growth (BT-549 breast): 82.3% | growth (MDA-MB-435 melanoma): 6.89% (active) | growth (SW-620 colon): 42.6% | growth (MCF7 breast): 20.2% | growth (HCT-116 colon): 98.6% | growth (HCC-2998 colon): 99.8% | growth (KM12 colon): 52.6%

c1ccc2c(c1)Sc1ccccc1S2
growth (SR leukemia): 117% | growth (RPMI-8226 leukemia): 99.2% | growth (OVCAR-8 ovarian): 99.3% | growth (OVCAR-5 ovarian): 108% | growth (OVCAR-4 ovarian): 98.8% | growth (SK-OV-3 ovarian): 112% | growth (IGROV1 ovarian): 106% | growth (OVCAR-3 ovarian): 113% | growth (HS 578T breast): 102% | growth (NCI/ADR-RES ovarian): 101% | growth (MDA-MB-435 melanoma): 110% | growth (SW-620 colon): 104% | growth (MCF7 breast): 95.7% | growth (HCT-116 colon): 106% | growth (HCC-2998 colon): 92.5% | growth (KM12 colon): 108%
